Measurements taken from PubChem BioAssay.
Several values for one entry are separate records, joined by “and”; a condition that tells them apart may be missing. Identical values can stand only once. For some of these results: Results with a measured potency or affinity are listed apart. Activity calls are given as the source filed them.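 The calls were made as follows, unless noted: active = membrane potential signal rise above negative control mean plus 3 SD in both duplicates, also active in the earlier TRPC4 screen; inactive = the rest.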

Legend:
[1] = test system: TRPC4 beta (transient receptor potential cation channel C4), mouse; test: TRPC4 cation channel opening, retest – cell-based, Fluo4 calcium, HEK293 TRPC4beta/mu-opioid, duplicates, 10 µM, confirmation (AID 2426;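 active = fluorescence ratio normalized to control raised more than 50% in primary screen plus both repeat runs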;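 as to activation: percent rise of integrated ratio over buffer wells lacking compound which define 0%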); conditions: Fluo4 calcium fluorescence, at 10 µM; hits give high values
[2] = test system: transient receptor potential cation channel C4 beta (TRPC4), mouse; test: TRPC4 cation channel opening, second retest – cell-based, second round, Fluo4, HEK293 TRPC4beta/mu-opioid, 1 µM, confirmation (AID 2461;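 active = primary screen active and over 50% activation in each of two duplicate runs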;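 as to activation: 0% = wells without test compound as baseline of integrated fluorescence ratio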); conditions: Fluo4 calcium fluorescence, at 1 µM; hits give high values
[3] = test system: TRPC4 (transient receptor potential cation channel C4 beta), mouse; test: potentiation of DAMGO EC20 TRPC4 response – cell-based, second round, Fluo-4, HEK293 TRPC4beta/mu-opioid, 1 µM, confirmation (AID 2554;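 active = primary screen hit whose fluorescence ratio, in both repeats, exceeds the weak agonist control mean by 3 SD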); conditions: DAMGO EC20, Fluo-4 calcium flux, at 1 µM; hits give high values
[4] = test system: TRPC4 beta (transient receptor potential cation channel C4), mouse; test: potentiation of DAMGO EC20 TRPC4 response – cell-based, Fluo-4, HEK293 TRPC4beta/mu-opioid, confirmation (AID 2555;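 active = primary screen hit whose calcium fluorescence ratio, in both repeats, exceeds the weak agonist control mean by 3 SD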); conditions: DAMGO EC20, Fluo-4 calcium flux, at 10 µM; hits give high values
[5] = target: Short transient receptor potential channel 4 (Mus musculus) (UniProt Q9QUQ5); test: blockers of DAMGO-evoked TRPC4 calcium flux – cell-based, Fluo4, HEK293 TRPC4beta/mu-opioid, confirmation (AID 2636;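 active = calcium signal cut by more than 3 SD below the full-agonist control yet still positive, in both repeats and the earlier primary screen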); conditions: at 10 µM; hits give high values
Sequence of Short transient receptor potential channel 4 (Mus musculus) (Q9QUQ5 whole entry, looked up): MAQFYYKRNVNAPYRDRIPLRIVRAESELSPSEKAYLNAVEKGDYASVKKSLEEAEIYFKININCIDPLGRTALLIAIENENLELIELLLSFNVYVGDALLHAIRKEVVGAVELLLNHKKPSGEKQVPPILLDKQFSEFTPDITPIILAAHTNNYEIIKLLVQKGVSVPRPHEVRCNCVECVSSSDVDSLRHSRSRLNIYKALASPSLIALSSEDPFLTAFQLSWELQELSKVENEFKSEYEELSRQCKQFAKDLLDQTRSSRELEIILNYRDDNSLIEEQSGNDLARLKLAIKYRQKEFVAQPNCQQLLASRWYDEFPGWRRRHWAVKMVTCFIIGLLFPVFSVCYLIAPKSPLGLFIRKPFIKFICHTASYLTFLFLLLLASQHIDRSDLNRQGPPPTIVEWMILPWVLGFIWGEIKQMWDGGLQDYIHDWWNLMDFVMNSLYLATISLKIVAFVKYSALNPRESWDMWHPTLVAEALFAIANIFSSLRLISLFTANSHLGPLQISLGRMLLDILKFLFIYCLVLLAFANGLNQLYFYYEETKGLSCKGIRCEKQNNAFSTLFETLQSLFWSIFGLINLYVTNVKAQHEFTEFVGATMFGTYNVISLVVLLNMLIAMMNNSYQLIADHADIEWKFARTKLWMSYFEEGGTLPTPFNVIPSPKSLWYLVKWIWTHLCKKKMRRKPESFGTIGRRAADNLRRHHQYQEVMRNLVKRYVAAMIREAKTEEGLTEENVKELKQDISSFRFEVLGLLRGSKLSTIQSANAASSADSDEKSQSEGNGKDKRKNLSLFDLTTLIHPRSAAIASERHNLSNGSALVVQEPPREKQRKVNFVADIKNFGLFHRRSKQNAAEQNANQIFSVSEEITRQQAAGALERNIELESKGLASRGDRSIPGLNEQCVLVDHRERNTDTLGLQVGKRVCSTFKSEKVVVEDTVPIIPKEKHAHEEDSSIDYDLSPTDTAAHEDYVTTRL

[6] = target: Short transient receptor potential channel 4 (Mus musculus) (UniProt Q9QUQ5); test: blockers of DAMGO-evoked TRPC4 calcium flux – cell-based, second round, Fluo4, HEK293 TRPC4beta/mu-opioid, 1 µM, confirmation (AID 2637;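 active = calcium signal ratio cut to more than 3 SD under the fully stimulated control mean yet still positive, in both repeats and the primary screen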); conditions: at 1 µM; hits give high values
[7] = target: Short transient receptor potential channel 4 (Mus musculus) (UniProt Q9QUQ5); test: potentiation of DAMGO-evoked TRPC4 calcium signal – cell-based, HEK293 TRPC4/mu-opioid, Fluo-4 calcium, EC20 DAMGO, dose response (AID 434941;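 active = earlier screen potentiator hit that boosts the TRPC4 ion channel at some dose, with a dose response; inactive = no potentiation, no dose response, or not a prior hit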;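 also: calcium entry triggered by an EC20 dose of DAMGO at the co-expressed mu-opioid receptor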)
[8] = target: Short transient receptor potential channel 4 (Mus musculus) (UniProt Q9QUQ5); test: block of DAMGO-driven TRPC4 calcium entry – cell-based, HEK293 TRPC4/mu-opioid, Fluo-4 calcium, dose response (AID 434942;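 active = primary screen inhibitor hit that blocks the TRPC4 channel at some tested dose, yielding a dose curve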)
[9] = target: Short transient receptor potential channel 6 (Mus musculus) (UniProt Q61143); test: TRPC6 blockade by TRPC4 inhibitor hits – cell-based, HEK293, membrane potential dye, duplicate, selectivity assay for TRPC4 inhibitor project, confirmation (AID 434948;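 active = active in primary screen and both duplicates, each dropping signal beyond three positive-control SD with fluorescence still positive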); conditions: HEK293 TRPC6, membrane potential dye fluorescence, at 10 µM, stimulated with maximal-effect acetylcholine; hits give high values
Sequence of Short transient receptor potential channel 6 (Mus musculus) (Q61143 whole entry, looked up): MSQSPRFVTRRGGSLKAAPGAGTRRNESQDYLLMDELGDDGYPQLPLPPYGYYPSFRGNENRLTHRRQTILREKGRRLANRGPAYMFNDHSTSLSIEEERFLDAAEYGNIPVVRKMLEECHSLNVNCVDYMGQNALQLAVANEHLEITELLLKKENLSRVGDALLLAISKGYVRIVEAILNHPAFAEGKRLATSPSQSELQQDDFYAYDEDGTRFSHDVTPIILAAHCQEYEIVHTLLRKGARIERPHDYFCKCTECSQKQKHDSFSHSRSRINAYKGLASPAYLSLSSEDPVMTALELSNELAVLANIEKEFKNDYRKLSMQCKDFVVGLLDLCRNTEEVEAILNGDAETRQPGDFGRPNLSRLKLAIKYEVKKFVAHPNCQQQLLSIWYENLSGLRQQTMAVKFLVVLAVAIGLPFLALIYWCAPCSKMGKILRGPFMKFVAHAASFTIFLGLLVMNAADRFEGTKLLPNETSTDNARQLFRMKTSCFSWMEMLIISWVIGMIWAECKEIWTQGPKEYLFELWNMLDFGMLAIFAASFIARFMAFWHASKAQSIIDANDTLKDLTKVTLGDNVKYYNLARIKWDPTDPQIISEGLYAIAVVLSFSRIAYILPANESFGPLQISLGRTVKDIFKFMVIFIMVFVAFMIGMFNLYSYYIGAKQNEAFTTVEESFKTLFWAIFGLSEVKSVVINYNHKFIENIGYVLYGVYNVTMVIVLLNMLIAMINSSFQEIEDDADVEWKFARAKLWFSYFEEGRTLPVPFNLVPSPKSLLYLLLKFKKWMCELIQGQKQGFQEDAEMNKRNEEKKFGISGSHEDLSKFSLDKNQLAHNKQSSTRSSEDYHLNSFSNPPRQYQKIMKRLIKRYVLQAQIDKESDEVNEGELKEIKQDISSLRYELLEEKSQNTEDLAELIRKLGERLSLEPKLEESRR

[10] = target: Short transient receptor potential channel 6 (Mus musculus) (UniProt Q61143); test: TRPC6 opening by TRPC4 activator hits – cell-based, HEK293, membrane potential dye, duplicate, selectivity assay for TRPC4 activator project, confirmation (AID 434950); conditions: HEK293 TRPC6, membrane potential fluorescence, at 10 µM; activation: hits give high values; outcome: activation;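 as to activation: 0% = buffer only wells and 100% = acetylcholine maximal-effect wells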
[11] = target: Short transient receptor potential channel 6 (Mus musculus) (UniProt Q61143); test: positive modulators of mouse TRPC6 channel – HEK293 cells, membrane potential dye, duplicate, selectivity assay for TRPC4 potentiator project, confirmation (AID 434952;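 active = compound raising the membrane signal above positive-control mean plus 3 SD in both repeats, and a primary screen hit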); conditions: HEK293 TRPC6, membrane potential dye fluorescence, at 10 µM, maximal acetylcholine added after compound; hits give high values
[12] = target: Short transient receptor potential channel 4 (Mus musculus) (UniProt Q9QUQ5); test: calcium flux activators in TRPC4/5HT1a cells, counter-screen for TRPC4 activator project, cell-based, second counter screen, HEK293 TRPC4/5HT1a, Fluo-4 (AID 434977;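 active = calcium signal rise above buffer-control mean plus 5 SD in both duplicates, and also a hit in the primary screen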;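 as to activation: plate controls were assay buffer for no effect and maximal serotonin response for full effect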); conditions: Fluo-4 calcium flux, at 10 µM; hits give high values
[13] = serotonin-gated TRPC4 signal block – cell-based, second counter screen, HEK293 TRPC4/5HT1a, Fluo-4, counter-screen for TRPC4 inhibitor project, confirmation (AID 434978;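 active = primary screen active whose calcium signal fell more than 3 SD beyond the full-serotonin control mean in both duplicate plates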;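 also: serotonin given first at submaximal then at maximal dose after compound preincubation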); conditions: Fluo-4 calcium flux, at 10 µM, serotonin added to trigger calcium flux; hits give high values
[14] = test system: TRPC4 (mouse), co-expressed with 5HT1a in HEK293; test: enhancement of serotonin-evoked TRPC4 response – cell-based, second counter screen, HEK293 TRPC4/5HT1a, Fluo-4, counter-screen for TRPC4 potentiator project, confirmation (AID 434979;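 active = signal rise over 3 SD above mean of control wells given weak agonist, in both repeats and first screen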); conditions: Fluo-4 calcium flux, at 10 µM, serotonin added at its EC20 dose; hits give high values
[15] = nonspecific calcium rise without TRPC4 – cell-based, HEK293 mu-opioid receptor line, counter-screen for TRPC4 activator project, confirmation (AID 449723;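 active = hit in primary screen, with calcium signal over 5 SD above buffer well mean in both duplicates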;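 also: counter screen cells carry the mu-opioid receptor alone and lack TRPC4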); conditions: HEK293 mu-opioid cells, Fluo-4 calcium fluorescence, at 10 µM; hits give high values
[16] = nonspecific potentiation of DAMGO calcium response – cell-based, HEK293 mu-opioid receptor line, counter-screen for TRPC4 allosteric potentiator project, confirmation (AID 449724;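 active = calcium signal rise more than 3 SD above the low-dose agonist control mean, in both duplicate plates and the primary screen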); conditions: HEK293 mu-opioid receptor cells, Fluo-4 calcium flux, at 10 µM, compound added before EC20 DAMGO stimulus; hits give high values

Measured: activation

CC(=O)OCC[N+](C)(C)C
active: [1] 128% and 146% | [2] 81% and 93% | [10] 91.5% and 116% | [12] 110% and 105% | [15] 101% and 102%
inactive: [3] | [4] | [5] | [6] | [7] | [8] | [9] | [11] | [13] | [14] | [16]

CN(C)C(CNc1ccc(C(F)(F)F)cn1)c1ccccc1 (stereo not drawn)
inactive: [2] | [3] | [4] | [5] | [6] | [7] | [8] | [9] | [11] | [13] | [14] | [15] | [16]
active: [1] 135% | [10] 32% | [12] 5.53%

CN(C)C(CNC(=S)Nc1ccc(Cl)cc1)c1cccnc1 (stereo not drawn)
active: [2] 118%
inactive: [1] | [3] | [4] | [5] | [6] | [7] | [8] | [9] | [10] | [11] | [12] | [13] | [14] | [15] | [16]

CC[C@@H](C)[C@H](CNC)NC[C@@H](Cc1cccc2ccccc12)NCCc1cccc(C(F)(F)F)c1
active: [1] 127% | [10] 29% | [12] 111% | [15] 25.7%
inactive: [2] | [3] | [4] | [5] | [6] | [7] | [8] | [9] | [11] | [13] | [14] | [16]

CCOc1ccccc1C1CC(c2ccc(Cl)cc2)Nc2nc(N)nn21 (stereo not drawn)
inactive: [2] | [3] | [4] | [5] | [6] | [7] | [8] | [9] | [10] | [11] | [13] | [14] | [15] | [16]
active: [1] 243% | [12] 6.24%

OCC1(CC2CCCCO2)CCN(Cc2ccccc2-c2ccco2)CC1 (stereo not drawn)
inactive: [1] | [2] | [3] | [4] | [5] | [6] | [7] | [8] | [9] | [10] | [11] | [12] | [13] | [14] | [15] | [16]

O=C(NCCc1ccccn1)c1ccc(COc2ccccc2)o1
inactive: [1] | [2] | [3] | [4] | [5] | [6] | [7] | [8] | [9] | [11] | [13] | [14] | [15] | [16]
active: [10] 35% | [12] 58.4%

CCOC(=O)C1(Cc2ccccc2)CCN(Cc2cccn2-c2cccnc2)CC1
inactive: [2] | [3] | [4] | [5] | [6] | [7] | [8] | [9] | [11] | [12] | [13] | [14] | [15] | [16]
active: [1] 55% | [10] 89%

Cn1c(N2CCN(C(=O)Nc3ccc(F)cc3)CC2)nc2ccccc21
inactive: [2] | [3] | [4] | [5] | [6] | [7] | [8] | [9] | [10] | [11] | [13] | [14] | [15] | [16]
active: [1] 51% | [12] 22.1%

CN(C)C(CNC(=S)Nc1ccccc1Cl)c1cccnc1 (stereo not drawn)
active: [1] 109% | [2] 144%
inactive: [3] | [4] | [5] | [6] | [7] | [8] | [9] | [10] | [11] | [12] | [13] | [14] | [15] | [16]

CC(C)Cc1ccc(CN2CCCC(NC(=O)CCn3cnnn3)C2)cc1 (stereo not drawn)
inactive: [2] | [3] | [4] | [5] | [6] | [7] | [8] | [9] | [10] | [11] | [13] | [14] | [15] | [16]
active: [1] 111% | [12] 27.9%

O=C(O)C1C2C=CC(C2)C1C(=O)N1CCN(C/C=C/c2ccccc2)CC1 (stereo not drawn)
inactive: [2] | [3] | [4] | [5] | [6] | [7] | [8] | [9] | [11] | [13] | [14] | [15] | [16]
active: [1] 71% | [10] 26% | [12] 12.8%

COc1ccc(C)c(NC(=O)NCCc2cnc[nH]2)c1
active: [1] 152% | [10] 33% | [12] 56.4%
inactive: [2] | [3] | [4] | [5] | [6] | [7] | [8] | [9] | [11] | [13] | [14] | [15] | [16]
